Source: PMC7862700, “An all-to-all approach to the identification of sequence-specific readers for epigenetic DNA modifications on cytosine”

How the values were obtained:
Assay in all cases: DAPPL (digital affinity profiling via proximity ligation, sequencing); 10 mM Tris-HCl pH 7.5, 50 mM NaCl, 1 mM DTT, 4% glycerol, room temperature, 30 min; GST-TFs on glutathione beads, 16-mer random dsDNA library, 0.1% formaldehyde crosslink after washing; high values mean tight binding
FLI1 = molecular target: T1, FLI1 (Homo sapiens, UniProt Q01543 1-452); settings: protein: recombinant; tags: N-terminal GST; dsDNA, one strand shown
T1 sequence: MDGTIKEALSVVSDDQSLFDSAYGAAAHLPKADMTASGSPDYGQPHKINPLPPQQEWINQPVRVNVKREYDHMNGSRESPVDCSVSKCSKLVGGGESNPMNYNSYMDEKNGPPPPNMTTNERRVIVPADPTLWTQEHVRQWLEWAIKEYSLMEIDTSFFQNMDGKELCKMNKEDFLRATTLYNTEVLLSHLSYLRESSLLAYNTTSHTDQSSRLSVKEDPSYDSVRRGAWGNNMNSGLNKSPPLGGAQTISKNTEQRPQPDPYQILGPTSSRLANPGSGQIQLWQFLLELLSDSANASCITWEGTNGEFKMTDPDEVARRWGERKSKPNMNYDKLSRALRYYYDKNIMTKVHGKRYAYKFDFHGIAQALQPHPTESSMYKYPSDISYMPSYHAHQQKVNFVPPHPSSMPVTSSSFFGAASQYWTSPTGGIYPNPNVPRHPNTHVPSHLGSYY
Method in brief: (§1)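 After expression in yeast as GST fusions, human transcription factors were bound to glutathione beads, DNA-barcoded and mixed with a tag-only sample. The pools were incubated with 200 nmole of a 16-mer random double-stranded DNA library in Tris/NaCl/DTT/glycerol buffer (30 min, room temperature), washed and crosslinked with 0.1% formaldehyde. Proximity ligation with BsaI/T4 ligase ran for 1 h at 37 °C, before PCR amplification and sequencing on an Illumina NextSeq500. Binding signal is a hexamer's read frequency for a factor divided by its frequency for the tag-only sample.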

ELK1 = molecular target: T2, ELK1 (Homo sapiens, UniProt P19419 1-428); settings: protein: recombinant; tags: N-terminal GST; dsDNA, one strand shown
T2 sequence: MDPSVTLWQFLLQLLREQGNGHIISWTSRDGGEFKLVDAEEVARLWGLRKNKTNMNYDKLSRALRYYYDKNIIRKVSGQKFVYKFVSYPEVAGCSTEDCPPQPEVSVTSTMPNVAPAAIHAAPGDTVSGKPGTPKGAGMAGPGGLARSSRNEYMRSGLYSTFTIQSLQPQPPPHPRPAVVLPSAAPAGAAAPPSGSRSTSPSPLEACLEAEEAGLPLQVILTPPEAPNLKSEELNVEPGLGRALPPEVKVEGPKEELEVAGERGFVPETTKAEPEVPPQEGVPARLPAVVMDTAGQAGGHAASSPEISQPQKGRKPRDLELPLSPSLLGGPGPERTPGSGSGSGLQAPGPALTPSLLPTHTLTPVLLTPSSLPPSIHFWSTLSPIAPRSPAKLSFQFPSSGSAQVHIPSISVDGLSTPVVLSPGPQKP
Method in brief: as §1

GABPA = molecular target: T3, GABPA (Homo sapiens, UniProt Q06546 1-454); settings: protein: recombinant; tags: N-terminal GST; dsDNA, one strand shown
T3 sequence: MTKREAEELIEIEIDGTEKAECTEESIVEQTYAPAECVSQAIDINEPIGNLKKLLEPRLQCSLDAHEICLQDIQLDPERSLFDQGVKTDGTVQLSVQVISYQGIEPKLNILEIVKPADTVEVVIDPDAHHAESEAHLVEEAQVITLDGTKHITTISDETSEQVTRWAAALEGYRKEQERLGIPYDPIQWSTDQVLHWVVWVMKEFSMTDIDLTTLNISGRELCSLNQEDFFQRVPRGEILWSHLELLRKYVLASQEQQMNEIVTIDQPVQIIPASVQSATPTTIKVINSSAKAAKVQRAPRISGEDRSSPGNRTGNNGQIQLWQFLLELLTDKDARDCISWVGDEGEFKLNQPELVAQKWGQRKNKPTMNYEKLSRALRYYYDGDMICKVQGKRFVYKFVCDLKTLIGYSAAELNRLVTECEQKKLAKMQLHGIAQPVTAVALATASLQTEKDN
Method in brief: as §1

ERG = molecular target: T4, ERG (Homo sapiens, UniProt P11308 1-479); settings: protein: recombinant; tags: N-terminal GST; dsDNA, one strand shown
T4 sequence: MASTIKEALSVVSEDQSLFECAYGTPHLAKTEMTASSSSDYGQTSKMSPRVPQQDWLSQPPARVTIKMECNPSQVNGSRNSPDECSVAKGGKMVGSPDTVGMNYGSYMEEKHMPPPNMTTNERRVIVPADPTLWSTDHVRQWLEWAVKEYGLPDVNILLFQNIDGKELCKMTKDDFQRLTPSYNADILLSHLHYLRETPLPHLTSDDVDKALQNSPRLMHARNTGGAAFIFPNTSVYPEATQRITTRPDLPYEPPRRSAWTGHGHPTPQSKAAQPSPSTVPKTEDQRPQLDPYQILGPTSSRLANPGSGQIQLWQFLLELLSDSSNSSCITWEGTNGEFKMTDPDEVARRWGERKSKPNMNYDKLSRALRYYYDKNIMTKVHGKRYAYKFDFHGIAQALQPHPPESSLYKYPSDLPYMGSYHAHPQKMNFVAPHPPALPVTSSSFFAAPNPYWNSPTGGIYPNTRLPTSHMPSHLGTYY
Method in brief: as §1

ELF1 = ELF1 (Homo sapiens, UniProt P32519 1-619); settings: protein: recombinant; tags: N-terminal GST; dsDNA, one strand shown
Chain of ELF1 (P32519 whole entry): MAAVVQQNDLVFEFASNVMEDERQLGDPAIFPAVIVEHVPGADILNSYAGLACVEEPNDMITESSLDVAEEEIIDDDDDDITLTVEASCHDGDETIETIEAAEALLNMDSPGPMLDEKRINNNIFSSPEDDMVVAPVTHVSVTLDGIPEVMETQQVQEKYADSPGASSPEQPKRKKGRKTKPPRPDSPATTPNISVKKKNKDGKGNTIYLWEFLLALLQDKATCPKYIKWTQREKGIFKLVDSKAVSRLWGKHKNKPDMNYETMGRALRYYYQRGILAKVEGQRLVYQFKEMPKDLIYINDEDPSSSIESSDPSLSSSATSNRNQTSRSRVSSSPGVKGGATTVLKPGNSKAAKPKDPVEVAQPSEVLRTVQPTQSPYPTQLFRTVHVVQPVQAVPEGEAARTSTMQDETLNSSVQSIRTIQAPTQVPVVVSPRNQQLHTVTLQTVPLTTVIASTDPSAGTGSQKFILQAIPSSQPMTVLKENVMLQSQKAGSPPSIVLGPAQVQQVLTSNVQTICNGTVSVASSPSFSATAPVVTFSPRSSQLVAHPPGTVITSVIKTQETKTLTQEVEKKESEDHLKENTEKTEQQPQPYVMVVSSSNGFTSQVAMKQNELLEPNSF
Method in brief: as §1

EHF = molecular target: T5, EHF (Homo sapiens, UniProt Q9NZC4 1-300); settings: protein: recombinant; tags: N-terminal GST; dsDNA, one strand shown
T5 sequence: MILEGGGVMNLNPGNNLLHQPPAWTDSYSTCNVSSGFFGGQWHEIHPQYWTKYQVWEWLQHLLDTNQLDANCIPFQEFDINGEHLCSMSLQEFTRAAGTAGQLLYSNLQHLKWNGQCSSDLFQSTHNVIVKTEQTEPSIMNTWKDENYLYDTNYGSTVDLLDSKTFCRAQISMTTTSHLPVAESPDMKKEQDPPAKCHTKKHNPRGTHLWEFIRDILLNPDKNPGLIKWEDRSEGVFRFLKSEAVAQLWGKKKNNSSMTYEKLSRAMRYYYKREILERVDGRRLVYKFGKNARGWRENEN
Method in brief: as §1

SPI1 = SPI1 (Homo sapiens, UniProt P17947 1-270); settings: protein: recombinant; tags: N-terminal GST; dsDNA, one strand shown
Method in brief: as §1

SPIB = SPIB (Homo sapiens, UniProt Q01892 1-262); settings: protein: recombinant; tags: N-terminal GST; dsDNA, one strand shown
Chain of SPIB (Q01892 whole entry): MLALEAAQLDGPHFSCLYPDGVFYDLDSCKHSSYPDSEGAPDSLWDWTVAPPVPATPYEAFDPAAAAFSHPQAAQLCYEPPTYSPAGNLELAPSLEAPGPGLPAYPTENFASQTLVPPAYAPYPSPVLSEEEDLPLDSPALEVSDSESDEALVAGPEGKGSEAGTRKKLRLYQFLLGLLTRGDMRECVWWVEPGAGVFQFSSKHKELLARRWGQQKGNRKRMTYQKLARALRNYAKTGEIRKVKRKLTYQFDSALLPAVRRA
Method in brief: as §1

ELK3 = molecular target: T6, ELK3 (Homo sapiens, UniProt P41970 1-407); settings: protein: recombinant; tags: N-terminal GST; dsDNA, one strand shown
T6 sequence: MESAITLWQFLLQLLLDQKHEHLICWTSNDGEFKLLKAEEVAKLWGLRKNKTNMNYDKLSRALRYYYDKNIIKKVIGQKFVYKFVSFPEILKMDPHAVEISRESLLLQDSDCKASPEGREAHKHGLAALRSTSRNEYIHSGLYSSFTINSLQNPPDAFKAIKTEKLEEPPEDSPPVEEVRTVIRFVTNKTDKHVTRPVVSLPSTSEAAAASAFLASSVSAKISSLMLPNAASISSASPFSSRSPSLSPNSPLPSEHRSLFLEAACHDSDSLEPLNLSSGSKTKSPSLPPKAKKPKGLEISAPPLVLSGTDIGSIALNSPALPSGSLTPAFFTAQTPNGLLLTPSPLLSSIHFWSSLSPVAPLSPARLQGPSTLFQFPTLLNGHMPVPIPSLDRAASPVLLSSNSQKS
Method in brief: as §1

FEV = molecular target: T7, FEV (Homo sapiens, UniProt Q99581 1-238); settings: protein: recombinant; tags: N-terminal GST; dsDNA, one strand shown
T7 sequence: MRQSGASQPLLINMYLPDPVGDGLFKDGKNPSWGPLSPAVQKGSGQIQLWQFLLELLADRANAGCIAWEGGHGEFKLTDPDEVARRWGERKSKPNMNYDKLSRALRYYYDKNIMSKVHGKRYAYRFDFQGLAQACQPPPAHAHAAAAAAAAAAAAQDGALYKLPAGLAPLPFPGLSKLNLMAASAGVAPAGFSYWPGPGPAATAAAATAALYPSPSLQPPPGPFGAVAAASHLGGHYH
Method in brief: as §1

ETV5 = ETV5 (Homo sapiens, UniProt P41161 1-510); settings: protein: recombinant; tags: N-terminal GST; dsDNA, one strand shown
Chain of ETV5 (P41161 whole entry): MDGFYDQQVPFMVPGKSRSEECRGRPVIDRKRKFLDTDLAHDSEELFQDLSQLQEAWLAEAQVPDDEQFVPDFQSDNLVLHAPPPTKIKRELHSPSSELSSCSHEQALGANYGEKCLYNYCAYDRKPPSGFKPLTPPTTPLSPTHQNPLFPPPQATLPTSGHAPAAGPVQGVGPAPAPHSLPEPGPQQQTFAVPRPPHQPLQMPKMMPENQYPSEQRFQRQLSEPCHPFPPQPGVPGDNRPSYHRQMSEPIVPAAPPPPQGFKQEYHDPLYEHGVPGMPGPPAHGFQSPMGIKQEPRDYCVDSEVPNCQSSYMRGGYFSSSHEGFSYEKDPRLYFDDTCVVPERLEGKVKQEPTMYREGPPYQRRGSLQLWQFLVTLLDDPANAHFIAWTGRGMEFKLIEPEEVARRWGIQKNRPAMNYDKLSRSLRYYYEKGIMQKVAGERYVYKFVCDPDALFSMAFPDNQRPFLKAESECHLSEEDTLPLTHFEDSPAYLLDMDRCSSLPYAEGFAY
Method in brief: as §1

HSF1 = HSF1 (Homo sapiens, UniProt Q00613 1-529); settings: protein: recombinant; tags: N-terminal GST; chain copies: 3; dsDNA, one strand shown
Chain of HSF1 (Q00613 whole entry): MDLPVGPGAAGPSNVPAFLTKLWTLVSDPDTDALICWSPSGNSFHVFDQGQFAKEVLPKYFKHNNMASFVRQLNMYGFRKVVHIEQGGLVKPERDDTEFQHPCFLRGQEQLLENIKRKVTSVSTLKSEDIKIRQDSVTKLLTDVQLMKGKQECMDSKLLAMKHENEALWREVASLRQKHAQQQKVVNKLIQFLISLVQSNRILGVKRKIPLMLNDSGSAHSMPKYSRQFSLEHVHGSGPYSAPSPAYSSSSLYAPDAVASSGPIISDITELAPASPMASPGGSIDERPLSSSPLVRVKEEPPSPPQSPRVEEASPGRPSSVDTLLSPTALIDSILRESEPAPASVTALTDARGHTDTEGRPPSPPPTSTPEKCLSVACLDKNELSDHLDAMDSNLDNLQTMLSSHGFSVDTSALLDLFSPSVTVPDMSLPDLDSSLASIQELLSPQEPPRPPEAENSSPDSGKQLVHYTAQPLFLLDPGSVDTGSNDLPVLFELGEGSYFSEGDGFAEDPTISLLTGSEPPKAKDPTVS
Method in brief: as §1

SPIC = molecular target: T8, SPIC (Homo sapiens, UniProt Q8N5J4 1-248); settings: protein: recombinant; tags: N-terminal GST; dsDNA, one strand shown
T8 sequence: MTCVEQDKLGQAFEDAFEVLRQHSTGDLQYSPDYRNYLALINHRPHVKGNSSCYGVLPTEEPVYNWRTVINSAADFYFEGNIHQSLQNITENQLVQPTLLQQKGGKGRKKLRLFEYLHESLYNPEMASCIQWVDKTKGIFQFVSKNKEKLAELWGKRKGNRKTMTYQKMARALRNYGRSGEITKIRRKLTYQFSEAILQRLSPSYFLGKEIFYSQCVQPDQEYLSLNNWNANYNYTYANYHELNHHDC
Method in brief: as §1

ELF4 = ELF4 (Homo sapiens, UniProt Q99607 1-663); settings: protein: recombinant; tags: N-terminal GST; dsDNA, one strand shown
Chain of ELF4 (Q99607 whole entry): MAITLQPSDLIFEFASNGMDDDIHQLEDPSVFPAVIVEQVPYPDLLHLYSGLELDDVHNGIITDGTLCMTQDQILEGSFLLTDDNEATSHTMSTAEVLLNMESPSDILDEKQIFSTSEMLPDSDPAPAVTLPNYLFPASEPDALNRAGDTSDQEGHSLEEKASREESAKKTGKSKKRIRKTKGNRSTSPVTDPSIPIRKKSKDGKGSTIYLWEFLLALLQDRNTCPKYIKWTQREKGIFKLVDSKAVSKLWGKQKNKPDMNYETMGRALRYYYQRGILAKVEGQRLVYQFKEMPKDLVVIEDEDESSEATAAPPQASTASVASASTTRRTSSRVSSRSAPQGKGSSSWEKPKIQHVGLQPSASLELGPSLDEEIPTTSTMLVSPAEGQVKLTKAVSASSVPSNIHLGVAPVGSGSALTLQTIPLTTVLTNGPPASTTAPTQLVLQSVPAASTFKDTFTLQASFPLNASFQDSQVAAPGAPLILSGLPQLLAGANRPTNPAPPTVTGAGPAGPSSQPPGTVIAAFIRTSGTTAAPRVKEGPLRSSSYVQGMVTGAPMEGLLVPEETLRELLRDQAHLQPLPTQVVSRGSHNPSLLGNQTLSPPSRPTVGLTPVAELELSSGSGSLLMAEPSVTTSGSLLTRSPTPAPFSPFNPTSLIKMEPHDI
Method in brief: as §1

ELK4 = molecular target: T9, ELK4 (Homo sapiens, UniProt P28324-2 1-405); settings: protein: recombinant; tags: N-terminal GST; dsDNA, one strand shown
T9 sequence: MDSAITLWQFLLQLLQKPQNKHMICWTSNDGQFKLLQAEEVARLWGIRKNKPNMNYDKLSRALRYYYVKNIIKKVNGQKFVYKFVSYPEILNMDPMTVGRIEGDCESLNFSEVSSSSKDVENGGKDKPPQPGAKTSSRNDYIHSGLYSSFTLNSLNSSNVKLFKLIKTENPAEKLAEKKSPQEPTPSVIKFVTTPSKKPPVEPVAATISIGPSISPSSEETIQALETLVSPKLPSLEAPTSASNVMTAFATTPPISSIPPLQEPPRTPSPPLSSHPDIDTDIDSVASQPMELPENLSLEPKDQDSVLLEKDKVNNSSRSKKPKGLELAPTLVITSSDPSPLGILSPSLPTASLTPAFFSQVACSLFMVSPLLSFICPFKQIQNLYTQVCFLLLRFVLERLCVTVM
Method in brief: as §1

ETV2 = molecular target: T10, ETV2 (Homo sapiens, UniProt O00321 1-342); settings: protein: recombinant; tags: N-terminal GST; dsDNA, one strand shown
T10 sequence: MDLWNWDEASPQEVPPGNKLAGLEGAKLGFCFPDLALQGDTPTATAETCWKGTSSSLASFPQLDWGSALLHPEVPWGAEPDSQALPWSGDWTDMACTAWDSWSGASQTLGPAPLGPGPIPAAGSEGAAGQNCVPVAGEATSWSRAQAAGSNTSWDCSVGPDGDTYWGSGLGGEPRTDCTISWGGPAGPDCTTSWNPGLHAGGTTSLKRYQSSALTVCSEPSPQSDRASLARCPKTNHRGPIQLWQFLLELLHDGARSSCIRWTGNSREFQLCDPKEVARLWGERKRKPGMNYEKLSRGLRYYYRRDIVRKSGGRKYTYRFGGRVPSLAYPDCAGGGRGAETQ
Method in brief: as §1

ELF3 = molecular target: T11, ELF3 (Homo sapiens, UniProt P78545 1-371); settings: protein: recombinant; tags: N-terminal GST; dsDNA, one strand shown
T11 sequence: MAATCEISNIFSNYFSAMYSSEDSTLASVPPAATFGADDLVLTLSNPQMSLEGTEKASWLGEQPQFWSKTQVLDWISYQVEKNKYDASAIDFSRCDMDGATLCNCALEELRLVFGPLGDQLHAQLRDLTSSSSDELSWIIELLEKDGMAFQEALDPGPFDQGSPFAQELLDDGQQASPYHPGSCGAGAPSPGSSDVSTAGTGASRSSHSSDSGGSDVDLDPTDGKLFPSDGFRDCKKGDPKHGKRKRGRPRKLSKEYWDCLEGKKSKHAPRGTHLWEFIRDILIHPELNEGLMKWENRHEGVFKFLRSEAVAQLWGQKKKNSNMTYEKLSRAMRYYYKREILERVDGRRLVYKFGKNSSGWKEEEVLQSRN
Method in brief: as §1

CRX = CRX (Homo sapiens, UniProt O43186 1-299); settings: protein: recombinant; tags: N-terminal GST; dsDNA, one strand shown
Chain of CRX (O43186 whole entry): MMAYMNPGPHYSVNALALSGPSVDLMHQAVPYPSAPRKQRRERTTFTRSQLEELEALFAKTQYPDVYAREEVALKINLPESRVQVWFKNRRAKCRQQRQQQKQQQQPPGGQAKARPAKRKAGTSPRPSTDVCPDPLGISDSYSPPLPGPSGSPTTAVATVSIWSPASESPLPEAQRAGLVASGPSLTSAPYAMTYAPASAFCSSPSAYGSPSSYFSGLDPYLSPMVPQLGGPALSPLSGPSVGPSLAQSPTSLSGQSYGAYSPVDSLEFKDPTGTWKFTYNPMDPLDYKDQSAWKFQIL
Method in brief: as §1

ETV1 = ETV1 (Homo sapiens, UniProt P50549 1-477); settings: protein: recombinant; tags: N-terminal GST; dsDNA, one strand shown
Chain of ETV1 (P50549 whole entry): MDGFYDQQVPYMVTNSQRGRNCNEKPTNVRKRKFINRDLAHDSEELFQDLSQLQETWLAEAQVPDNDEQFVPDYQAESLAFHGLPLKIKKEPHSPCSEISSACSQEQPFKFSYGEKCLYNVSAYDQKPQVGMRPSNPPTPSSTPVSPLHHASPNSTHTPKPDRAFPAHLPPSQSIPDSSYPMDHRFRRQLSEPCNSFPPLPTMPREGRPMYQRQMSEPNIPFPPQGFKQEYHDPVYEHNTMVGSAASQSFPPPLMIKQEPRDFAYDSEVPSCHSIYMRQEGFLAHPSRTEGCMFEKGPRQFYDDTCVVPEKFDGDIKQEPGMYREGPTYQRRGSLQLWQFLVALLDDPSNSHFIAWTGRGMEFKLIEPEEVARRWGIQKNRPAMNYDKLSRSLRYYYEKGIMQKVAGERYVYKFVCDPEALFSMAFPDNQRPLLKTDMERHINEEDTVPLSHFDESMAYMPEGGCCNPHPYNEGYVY
Method in brief: as §1

CAAAAT
binding signal (FLI1): 1.16 fold enrichment (6-mer frequency, TF over GST control)
binding signal (ELK1): 1.11 fold enrichment (6-mer frequency, TF over GST control)
binding signal (GABPA): 1.2 fold enrichment (6-mer frequency, TF over GST control)
binding signal (ERG): 1.27 fold enrichment (6-mer frequency, TF over GST control)
binding signal (ELF1): 1.18 fold enrichment (6-mer frequency, TF over GST control)
binding signal (EHF): 1.16 fold enrichment (6-mer frequency, TF over GST control)
binding signal (SPI1): 1.28 fold enrichment (6-mer frequency, TF over GST control)
binding signal (SPIB): 1.18 fold enrichment (6-mer frequency, TF over GST control)
binding signal (ELK3): 1.21 fold enrichment (6-mer frequency, TF over GST control)
binding signal (FEV): 1.17 fold enrichment (6-mer frequency, TF over GST control)
binding signal (ETV5): 1.22 fold enrichment (6-mer frequency, TF over GST control)
binding signal (HSF1): 1.2 fold enrichment (6-mer frequency, TF over GST control)
binding signal (SPIC): 1.16 fold enrichment (6-mer frequency, TF over GST control)
binding signal (ELF4): 1.25 fold enrichment (6-mer frequency, TF over GST control)
binding signal (ELK4): 1.23 fold enrichment (6-mer frequency, TF over GST control)
binding signal (ETV2): 1.28 fold enrichment (6-mer frequency, TF over GST control)
binding signal (ELF3): 1.2 fold enrichment (6-mer frequency, TF over GST control)
binding signal (CRX): 1.22 fold enrichment (6-mer frequency, TF over GST control)
binding signal (ETV1): 1.25 fold enrichment (6-mer frequency, TF over GST control)
